Measurements published in PubChem BioAssay (NCATS).
Records with an inconclusive call do not appear. Entries that show only a call come without a potency. Calls of active or inactive are those of the source. The call rests on the fitted dose curve; in most records, active means well fitted curve in the direction sought with a large enough effect; inconclusive means small, poorly fitted or top-dose-only effect, or another doubt; inactive means no such curve, though single readings can be large; an effect the other way counts as inactive or inconclusive.

Legend:
PA-1 = test: Primary qHTS to identify gynecologic anti-cancer compounds using libraries of approved drugs and bioactive compounds (AID 1345084); details: Gynecologic cancer cell panel viability, ATPlite luminescence, 48 h; series mostly up to 57.5 µM; further: nearly all actives have a fitted effect of over 55% in size
How it was run: (§1)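 Cytotoxicity screen measuring ATP content by luciferase luminescence. Each compound is applied at five concentrations for 48 h at 37 C with 5% CO2.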

SKOV3 = test: as above; details: Gynecologic cancer cell panel viability, ATPlite luminescence, 48 h; series mostly up to 57.5 µM
How it was run: as §1

Tov112D = test: as above; details: Gynecologic cancer cell panel viability, ATPlite luminescence, 48 h; series mostly up to 57.5 µM
How it was run: as §1

Tov-21-G = test: as above; details: Gynecologic cancer cell panel viability, ATPlite luminescence, 48 h; series mostly up to 57.5 µM
How it was run: as §1

[1] = qHTS assay to identify inhibitors of the type 1 interferon - major histocompatibility complex class I in skeletal muscle: Counter screen cell viability and HiBit confirmation (AID 1347412); details: iHSKM muscle cells + IFN-b, HiBiT or CellTiter-Glo, 24 h; further: nearly all actives have a fitted effect of over 60% in size
How it was run: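 Luminescence read-out: Nano-Glo HiBiT lytic signal from C-terminally HiBiT-tagged HLA-B in CRISPR-edited human myoblasts, plus CellTiter Glo ATP as viability counter screen. IFN-beta 4.0 ng/ml; 24 hrs treatment at 37 C, 5% CO2.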
Potency means the concentration at half of the fitted maximal effect.

C=C1C(=O)O[C@@H]2[C@H]1CC[C@H](C)[C@]1(CCC(=O)O1)C2(C)O (stereo partly drawn)
Potency (PA-1): inactive | Potency (SKOV3): inactive | Potency (Tov112D): inactive

O=C(c1ccccc1)c1c(O)cc(O)cc1O[C@@H]1O[C@H](CO)[C@@H](O)[C@H](O)[C@H]1O
Potency (PA-1): 11.2 µM (active) | Potency (SKOV3): inactive | Potency (Tov112D): 11.2 µM (active)

COc1ccc(S(=O)(=O)N2CCC[C@H]2C(=O)Nc2cc(C)cc(C)c2)cc1
Potency (PA-1): inactive | Potency (SKOV3): inactive | Potency (Tov112D): inactive

CN[C@@H]1[C@H](O[C@H]2[C@H](O[C@@H]3[C@@H](O)[C@H](O)[C@@H](N=C(N)N)[C@H](O)[C@H]3N=C(N)N)O[C@@H](C)[C@]2(O)CO)O[C@@H](CO)[C@H](O)[C@H]1O
Potency (PA-1): inactive | Potency (SKOV3): inactive | Potency (Tov-21-G): inactive | Potency (Tov112D): inactive

O=C(NCc1ccccc1)c1ccc2c(=O)n(-c3cccc(C(F)(F)F)c3)c(=S)[nH]c2c1
Potency (PA-1): inactive | Potency (SKOV3): inactive | Potency (Tov-21-G): inactive | Potency (Tov112D): inactive

Cc1cc(-c2nc3cc(F)ccc3s2)ccc1NC(=O)[C@@H](N)CCCCN
Potency (PA-1): 10 µM (active) | Potency (SKOV3): 11.2 µM (active) | Potency (Tov-21-G): 14.1 µM (active) | Potency (Tov112D): 15.8 µM (active) | Potency ([1]; Viability): 22.2 µM (active)

N#Cc1cccc(C(=O)Nc2cc(-c3ccccc3)nn2-c2ccccc2)c1
Potency (PA-1): inactive | Potency (SKOV3): inactive | Potency (Tov-21-G): inactive | Potency (Tov112D): inactive

O=C(NC1CCC1)c1ccc(C#Cc2cccc(F)c2)nc1
Potency (PA-1): inactive | Potency (SKOV3): inactive | Potency (Tov-21-G): inactive | Potency (Tov112D): inactive

CC1OC2OC(=O)C3(C)CC4C5(CO5)C5=CC(=O)OC(C)(C)C5=CC(=O)C4(C)C(C1=O)C23 (stereo not drawn)
Potency (PA-1): inactive | Potency (SKOV3): inactive | Potency (Tov112D): inactive

C=C1C(=O)OC2CC(C)C(CCC(C)=O)=CCC12 (stereo not drawn)
Potency (PA-1): inactive | Potency (SKOV3): inactive | Potency (Tov112D): inactive

COc1cc(N2CCC(N)CC2)ccc1Nc1ncc(Cl)c(-c2c[nH]c3ccccc23)n1
Potency (PA-1): 15.8 µM (active) | Potency (SKOV3): 5.01 µM (active) | Potency (Tov-21-G): 8.91 µM (active) | Potency ([1]; HiBiT): 5.57 µM (active)

C[C@H]1CC[C@@]2(OC1)O[C@H]1CC3C4CC[C@H]5C[C@@H](O)CC[C@]5(C)C4=CC(=O)[C@]3(C)[C@H]1[C@@H]2C (stereo partly drawn)
Potency (PA-1): inactive | Potency (SKOV3): inactive | Potency (Tov-21-G): inactive | Potency (Tov112D): inactive

CCOc1cc(C(C)(C)C)ccc1C1=N[C@@](C)(c2ccc(Cl)cc2)[C@@](C)(c2ccc(Cl)cc2)N1C(=O)N1CCN(CC(=O)N2CCOCC2)CC1
Potency (PA-1): 10 µM (active) | Potency (SKOV3): inactive | Potency (Tov112D): inactive

CC(C)S(=O)(=O)c1ccc2nccc(Nc3ccc4scnc4c3)c2c1
Potency (PA-1): inactive | Potency (SKOV3): 12.6 µM (active) | Potency (Tov112D): inactive

C=C1C(=O)O[C@@H]2/C=C(/C)[C@@H](OC(C)=O)C/C=C(\C)C[C@@H](OC(=O)/C(=C/CO)CO)[C@@H]12
Potency (PA-1): inactive | Potency (SKOV3): inactive | Potency (Tov112D): inactive

CCN(Cc1ccccc1)C(=O)Cn1c(=O)n(C)c2cnc(-c3ccccc3)nc21
Potency (PA-1): inactive | Potency (Tov-21-G): inactive | Potency (Tov112D): inactive

Nc1ncnc2c1c(-c1ccc(Oc3ccccc3)cc1)nn2[C@@H]1CCCNC1
Potency (PA-1): 25.1 µM (active) | Potency (Tov-21-G): inactive

CC[C@@H](C)Nc1cc(C(=O)NC2CC3CC[C@@H](C2)N3c2ccc(C(=O)C3CC3)cn2)c(C)cc1C(N)=O (stereo partly drawn)
Potency (PA-1): 0.316 µM (active) | Potency (Tov-21-G): 0.398 µM (active)

C=C1C(=O)OC2/C=C(\C)CC/C=C(\C=O)C(OC)C(OC(=O)C(C)CC)C12 (stereo not drawn)
Potency (PA-1): inactive | Potency (SKOV3): inactive | Potency (Tov112D): inactive

CNc1nc(NCc2ccc(NS(C)(=O)=O)cc2Cl)cc(-c2ccccn2)n1
Potency (PA-1): inactive | Potency (Tov-21-G): inactive

Cc1ccc(-c2ncccn2)c(C(=O)N2C[C@H](COc3ccc(F)cn3)CC[C@H]2C)c1
Potency (PA-1): inactive | Potency (Tov-21-G): inactive | Potency (Tov112D): inactive
